Values joined by “and” are separate entries in the source; they are usually repeats but may differ in a detail not shown here. Equal entries are not always repeated. The source holds several records for some structures; these can differ, active in one and inactive in another. Active and inactive are the calls of the source. Where a call stands in place of a potency, no number is given. Unless noted, calls come from the whole dose curve; as a rule, active = well fitted curve in the direction sought with a large enough effect in the repeat runs; inconclusive = weak or mixed curves; inactive = no such curve, though single readings can be large; an effect the other way counts as inactive or inconclusive.
How the values were obtained:
[1] = qHTS assay to identify small molecule antagonists of the estrogen receptor alpha (ER-alpha) signaling pathway using the BG1 cell line (AID 743080; calls by dose curve; note: nearly all actives have a fitted effect of over 25% in size; note: potency is the fitted concentration of half-maximal effect); settings: BG1Luc4E2 ERE-luciferase antagonist mode, luminescence; series mostly up to 70.3 µM
How it was run: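 Antagonist mode: compounds in DMSO were pinned onto BG1-Luc-4E2 cells alongside 17beta-estradiol agonist, incubated 21.5 h, and ERE-driven luciferase measured with ONE-Glo. Cytotoxicity was multiplexed using CellTiter-Fluor fluorescence.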

[2] = qHTS assay to identify small molecule antagonists of the estrogen receptor alpha (ER-alpha) signaling pathway using the BG1 cell line - cell viability counter screen (AID 743081); settings: BG1Luc4E2 viability, CellTiter-Fluor, 22 h; series mostly up to 70.3 µM;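 note: compound given together with 17beta-estradiol as the ER stimulus; nearly all actives have a fitted effect of over 45% in size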; note: potency is the fitted concentration of half-maximal effect
Aromatase (Homo sapiens) = Aromatase (Homo sapiens) (UniProt P11511); assay: qHTS assay to identify aromatase inhibitors (AID 743083); settings: MCF-7 aro ERE, testosterone-driven ERE luciferase, 24 h; series mostly up to 70.3 µM; note: nearly all actives have a fitted effect of over 55% in size; note: potency is the fitted concentration of half-maximal effect
Sequence of Aromatase (Homo sapiens) (P11511 whole entry, looked up): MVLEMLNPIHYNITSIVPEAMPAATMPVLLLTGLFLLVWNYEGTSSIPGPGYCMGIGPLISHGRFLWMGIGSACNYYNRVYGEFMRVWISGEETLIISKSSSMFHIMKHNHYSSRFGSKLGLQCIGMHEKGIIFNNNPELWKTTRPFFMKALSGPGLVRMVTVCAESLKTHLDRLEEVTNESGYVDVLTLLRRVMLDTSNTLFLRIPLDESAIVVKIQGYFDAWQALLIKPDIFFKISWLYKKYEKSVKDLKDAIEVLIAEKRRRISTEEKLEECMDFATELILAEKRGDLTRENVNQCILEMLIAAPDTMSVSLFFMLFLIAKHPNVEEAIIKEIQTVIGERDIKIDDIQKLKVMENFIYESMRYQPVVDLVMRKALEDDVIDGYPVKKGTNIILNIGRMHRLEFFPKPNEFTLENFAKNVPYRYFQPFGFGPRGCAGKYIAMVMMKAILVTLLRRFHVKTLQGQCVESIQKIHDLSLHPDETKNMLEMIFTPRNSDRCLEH

[3] = qHTS assay to identify aromatase inhibitors - cell viability counter screen (AID 743084); settings: MCF-7 aro ERE viability, CellTiter-Fluor, 24 h; series mostly up to 70.3 µM;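 note: cells stimulated with testosterone during compound exposure; nearly all actives have a fitted effect of over 55% in size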; note: potency is the fitted concentration of half-maximal effect
[4] = qHTS assay to identify small molecule antagonists of the estrogen receptor alpha (ER-alpha) signaling pathway - cell viability counter screen (AID 743074; calls by dose curve;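 note: HEK293 cells carrying ER-alpha-UAS-bla reporter stimulated with 17beta-estradiol; nearly all actives have a fitted effect of over 45% in size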; note: potency is the fitted concentration of half-maximal effect); settings: ERalpha-bla HEK293 viability, CellTiter-Glo luminescence, 18 h; series mostly up to 69.4 µM
[5] = biological target: Estrogen receptor (Homo sapiens) (UniProt P03372); assay: qHTS assay to identify small molecule agonists of the estrogen receptor alpha (ER-alpha) signaling pathway (AID 743075; calls by dose curve;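 note: HEK293 GripTite cells with ER-alpha and UAS-driven beta-lactamase reporter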; note: potency is the fitted concentration of half-maximal effect); settings: HEK293 ER-alpha-UAS-bla, beta-lactamase FRET ratio, 18 h; series mostly up to 70.1 µM
Sequence of Estrogen receptor (Homo sapiens) (P03372 whole entry, looked up): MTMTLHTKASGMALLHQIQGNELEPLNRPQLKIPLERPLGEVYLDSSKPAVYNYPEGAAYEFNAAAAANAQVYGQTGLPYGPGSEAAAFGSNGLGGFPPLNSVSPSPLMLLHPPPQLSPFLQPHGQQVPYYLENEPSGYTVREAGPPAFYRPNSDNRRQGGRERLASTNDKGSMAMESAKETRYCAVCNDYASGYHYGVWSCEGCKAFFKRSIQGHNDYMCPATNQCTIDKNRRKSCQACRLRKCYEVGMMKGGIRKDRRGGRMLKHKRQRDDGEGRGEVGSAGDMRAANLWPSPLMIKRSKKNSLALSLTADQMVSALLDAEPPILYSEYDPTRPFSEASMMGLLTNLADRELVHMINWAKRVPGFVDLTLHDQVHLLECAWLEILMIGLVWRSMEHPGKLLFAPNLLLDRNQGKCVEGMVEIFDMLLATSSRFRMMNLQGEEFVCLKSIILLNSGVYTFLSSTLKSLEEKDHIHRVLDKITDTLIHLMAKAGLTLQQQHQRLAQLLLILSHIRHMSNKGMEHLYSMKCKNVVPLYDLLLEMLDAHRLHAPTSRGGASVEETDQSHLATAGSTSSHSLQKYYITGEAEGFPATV

[6] = biological target: Estrogen receptor (Homo sapiens) (UniProt P03372); assay: qHTS assay to identify small molecule antagonists of the estrogen receptor alpha (ER-alpha) signaling pathway (AID 743069; active = well fitted curve in the direction sought with a large enough effect in the signal ratio in the repeat runs, not every such curve was filed as active; inconclusive = weak or mixed curves, or effect the other way; inactive = no such curve, though single readings can be large or run the other way; the % refers to the signal ratio; note: potency is the fitted concentration of half-maximal effect); settings: HEK293 ER-alpha-UAS-bla, beta-lactamase ratio, antagonist mode; series mostly up to 69.4 µM
How it was run: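 Estradiol-stimulated ER-alpha-UAS-bla HEK293 cells, 18 hr compound exposure at 37C. LiveBLAzer B/G substrate, 2 hr RT, fluorescence read.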

[7] = biological target: Estrogen receptor (Homo sapiens) (UniProt P03372); assay: qHTS assay to identify small molecule agonists of the estrogen receptor alpha (ER-alpha) signaling pathway using the BG1 cell line (AID 743079); settings: BG1Luc4E2 cells, ERE-luciferase agonist, 22 h; series mostly up to 70.3 µM; note: nearly all actives have a fitted effect of over 20% in size; note: potency is the fitted concentration of half-maximal effect
[8] = system: thyroid hormone receptor (rat, GH3 cells); assay: qHTS assay to identify small molecule agonists of the thyroid receptor (TR) signaling pathway (AID 743066; calls by dose curve); settings: GH3.TRE-Luc cells, TR agonist luciferase, 24 h; series mostly up to 83.9 µM

Clc1ccc(CO/N=C(\Cn2ccnc2)c2ccc(Cl)cc2Cl)c(Cl)c1
Potency [1]: 11.9 µM (active)
Potency [2]: inactive
Potency (Aromatase (Homo sapiens)): 2.66 µM (active)
Potency [3]: inactive

CCN(CC)C(=S)[S-].CCN(CC)C(=S)[S-].[Zn+2]
Potency [4]: 4.86 µM (active)
Potency [5]: 54.5 µM [inconclusive] (active)
Potency [2]: 42.9 µM (active)
Potency (Aromatase (Homo sapiens)): 0.096 µM (active)
Potency [3]: 0.096 µM (active)

COc1ccc(OC)c(CC(C)N)c1 (stereo not given)
Potency [6]: inactive
Potency [5]: inactive
Potency [7]: inactive
Potency [1]: inactive
Potency [2]: inactive
Potency (Aromatase (Homo sapiens)): inactive
Potency [3]: inactive

C=CC(=O)OCCCCOC(=O)C=C
Potency [4]: inactive
Potency [5]: inactive
Potency [7]: inactive
Potency (Aromatase (Homo sapiens)): 43.3 µM (active)
Potency [3]: 48.6 µM (active)

OC(c1ccc(Cl)cc1)(c1ccc(Cl)cc1)C(Cl)(Cl)Cl
outcome [8]: inactive
Potency [4]: inactive
Potency [2]: inactive
Potency (Aromatase (Homo sapiens)): 61.1 µM (active)
Potency [3]: 61.1 µM (active)

CC(=O)[O-].CC(=O)[O-].O.O.[Cd+2]
outcome [8]: inactive
Potency [4]: 43 µM (active)
Potency [2]: inactive
Potency [3]: 42.7 µM (active)

O=c1[nH]c2ccccc2n1C1CCN(CCCC(c2ccc(F)cc2)c2ccc(F)cc2)CC1
Potency [4]: 26.8 µM (active) and 54.9 µM (active)
Potency [5]: inactive
Potency [2]: 54.5 µM (active)
Potency (Aromatase (Homo sapiens)): inactive and 30.6 µM (active)
Potency [3]: 54.5 µM (active)

CCOP(=O)(NC(C)C)Oc1ccc(SC)c(C)c1 (stereo not given)
Potency [3]: inactive

CC1(C)[C@H](C(=O)O[C@H](C#N)c2cccc(Oc3ccccc3)c2)[C@@H]1/C=C(\Cl)C(F)(F)F
outcome [8]: inactive
Potency [4]: inactive
Potency [2]: inactive
Potency (Aromatase (Homo sapiens)): inactive
Potency [3]: inactive

CC(C)(O)c1cnn2c(-c3ccc(F)c(-c4c(F)cccc4C#N)c3)cnc2n1
outcome [8]: inactive
Potency [4]: inactive
Potency [2]: inactive
Potency (Aromatase (Homo sapiens)): 54.5 µM (active)
Potency [3]: inactive

Clc1ccc(CCC(Cn2ccnc2)Sc2c(Cl)cccc2Cl)cc1 (stereo not given)
outcome [8]: inactive
Potency [4]: inactive
Potency [1]: inactive
Potency [2]: inactive
Potency (Aromatase (Homo sapiens)): 12.7 µM (active)
Potency [3]: inactive

Oc1cc(Cl)c(Cl)c(Cl)c1
Potency [5]: 41.4 µM [activator] (active)
Potency [1]: inactive
Potency [2]: inactive

CCC[CH2][Sn]([CH2]CCC)([CH2]CCC)[O]C(=O)c1ccccc1
Potency [6]: 9.77 µM [cytotoxic] (active)
Potency [4]: 1.74 µM (active)
Potency [1]: 0.344 µM (active)
Potency [2]: 1.72 µM (active)
Potency (Aromatase (Homo sapiens)): 2.17 µM (active)
Potency [3]: 1.54 µM (active)

CCN
outcome [8]: inactive
Potency [4]: inactive
Potency [1]: inactive
Potency [2]: inactive
Potency (Aromatase (Homo sapiens)): inactive
Potency [3]: inactive

CC(C)[C@H](C(=O)O[C@H](C#N)c1cccc(Oc2ccccc2)c1)c1ccc(Cl)cc1
outcome [8]: inactive
Potency [4]: inactive
Potency [2]: inactive
Potency (Aromatase (Homo sapiens)): inactive
Potency [3]: inactive

CN(C)C(=S)[S-].CN(C)C(=S)[S-].[Cu+2]
Potency [4]: 6.7 µM (active)
Potency [2]: 1.49 µM (active)
Potency (Aromatase (Homo sapiens)): 1.49 µM (active)
Potency [3]: 1.87 µM (active)

O=[N+]([O-])c1c2ccccc2cc2ccccc12
outcome [8]: inactive
Potency [7]: 42.9 µM (active)
Potency (Aromatase (Homo sapiens)): inactive
Potency [3]: inactive
